Experimental data reported in PubChem BioAssay (NCI).
Compounds without any hit were thinned out: in the full panel of roughly 83,000, 20% have a hit.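 For each line, cells grew in 96-well plates with the test compound present at a single concentration for 48 hours.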 Values without a mark were called inactive. The source made the active and inactive calls. Rule for the calls: active = growth percent below 10; inactive = the rest.

What follows are compounds tested on MDA-MB-468 breast (assay: NCI-60 one-dose screen, 48 h (100 = growth as untreated, 0 = no growth, -100 = all killed)). Details: 10 µM unless noted.

Row | Structure (SMILES) | growth
1 | Cc1cc(N2CCN(CC(=O)Nc3ccc4c(ccn4C)c3)CC2)nc(N2CCCCCC2)n1 | 65.1%
2 | C#Cc1cccc(NC(=O)Nc2cccc(NC(=O)CCl)c2)c1 | -43.5% [8.25 µM] (active)
3 | C/C(=N\Nc1cc(C)nc2ccc(Br)cc12)c1ccc([N+](=O)[O-])cc1 | 51.5%
4 | COc1c(Cl)ccc2c(-c3nc4cc(Cl)c(F)cc4s3)cc(=O)oc12 | 80%
5 | N#C/C(=C\c1cccc2c1OCO2)C(=O)Nc1sc2c(c1C#N)CCCC2 | 100%
6 | Cc1nc(Nc2ccc(NC(=S)Nc3ccccc3)cc2)c2ccccc2n1 | 109%
7 | COc1ccc(C/C(C)=C(/c2ccc(OCCCN(C)C)cc2)c2ccc(OC(C)=O)cc2)cc1 | 63.8%
8 | COc1ccc(C2CC(c3ccc(Nc4ccnc5cc(Cl)ccc45)cc3)=NN2C(C)=O)cc1 (stereo not given) | 65.3%
9 | COc1ccc(-c2ncc(-c3ccccc3)[nH]2)cc1OC | 89.1%
10 | COc1ccc(C(=O)c2cc3c(N)c(C(=O)Nc4cccc(Cl)c4C)sc3nc2C)cc1 | -2.98% (active)
11 | O=C(CCCN1CCC(O)(c2ccc(Br)cc2)CC1)c1ccc(F)cc1 | 49.2%
12 | Cc1nc2ccccc2c(/C=C/c2ccc(Br)cc2)c1C(=O)/C=C/c1ccccc1 | -15.5% (active)
13 | CSc1nc2sc3cccc(Cl)c3n2c(=N)c1C#N | 90.4%
14 | COc1ccc(-c2nc3c(c(-c4ccccc4)nn3-c3ccccc3)c(-c3ccc(N4CCN(C)CC4)cc3)c2C#N)cc1 | 79.2%
15 | O=C1c2ccccc2Cc2cccc(Cl)c21 | 92.7%
16 | COc1ccc(-c2cc(/C=C/C(=O)c3ccc(N)cc3)[nH]n2)cc1 | 4.1% (active)
17 | C1CCc2onc(-c3noc4c3CCCCC4)c2CC1 | 108%
18 | CC(C)(C)c1cc(C[P+](c2ccc(Cl)cc2)(c2ccc(Cl)cc2)c2ccc(Cl)cc2)cc(C(C)(C)C)c1O | 6.75% (active)
19 | C[C@H](NC(=O)[C@@H](C)N)[C@H](Oc1ccc2c(cnn2-c2ccc(F)cc2)c1)c1ccc2c(c1)OCCO2 | 37.7%
20 | C=C(C)CCC(C)N1CCC(N2CCC(C(=O)NCCc3ccccc3)CC2)CC1 (stereo not given) | 48.4%

Row | Structure (SMILES) | growth
21 | CCN1C(=O)N(CC)C2Nn3c(s/c(=C\c4ccc(OC)cc4)c3=O)=NC21 (stereo not given) | 14.1%
22 | Nc1nc(Nc2cccc(F)c2)nc2ccccc12 | 8.81% (active)
23 | Cc1cccc(-c2nc(N(C)c3ccc4ncsc4c3)c3ccccc3n2)n1 | 51%
24 | N#Cc1c(-c2ccccc2)nc2c(c(-c3ccccc3)nn2-c2ccccc2)c1-c1ccc(N2CCOCC2)cc1 | 80.9%
25 | O=C1Nc2ccccc2/C1=C/c1cccn1CCCCCCn1c2ccccc2c(=O)c2ccccc21 | 8.47% (active)
26 | N#Cc1c(-c2ccc(Cl)cc2)nc2c(c(-c3ccccc3)nn2-c2ccccc2)c1-c1ccc(O)cc1 | 31.2%
27 | CCN1CCN(Cc2cn(CC(=O)Nc3ccc4c(ccn4Cc4ccccc4)c3)nn2)CC1 | 97.2%
28 | COC(=O)[C@]12CC[C@@H](C)[C@H](C)[C@@H]1C1=CC[C@@H]3[C@@]4(C)C(C=O)=C[C@@](C)(CO)C4=CC[C@@]3(C)[C@]1(C)CC2 | 20%
29 | COc1ccc(N2CCN(S(=O)(=O)c3oc(-c4ccccc4)nc3C#N)CC2)cc1 | 79.6%
30 | O=C(CNc1nc(-c2cccc([N+](=O)[O-])c2)cs1)Nc1cccc([N+](=O)[O-])c1 | 14.3%
31 | N=C(N)c1ccc(-c2ccc(-c3ccc(F)cc3)s2)nc1 | 25.1%
32 | Cc1cc2c(C(C)C)c(O)c(O)c(C=NCCCCCCC(=O)O)c2c(O)c1-c1c(C)cc2c(C(C)C)c(O)c(O)c(C=NCCCCCCC(=O)O)c2c1O | 30.4%
33 | c1ccc(Nc2nc3c(s2)CCc2c[nH]cc2-3)nc1 | 83.6%
34 | CN1CCC(=C2c3ccccc3C=Cc3ccccc32)CC1 | 36%
35 | O=S(=O)(NCCNc1nccc(-n2cnc3ccccc32)n1)c1ccc(C(F)(F)F)cc1 | 26.4%
36 | C=C1C(=O)O[C@H]2[C@H]1CC/C(COC(=O)N[C@H](Cc1c[nH]c3ccccc13)C(=O)OC)=C\CC[C@@]1(C)O[C@@H]21 | 22.5%
37 | Nc1nc(SCC2(CCl)COC2)c2[nH]cnc2n1 | 108%
38 | CCN(CC)CCN1C(=O)c2c(c3c4ccccc4[nH]c3c3ccc4ccccc4c23)C1=O | 79.5%
39 | CCNc1ccc2ccccc2c1N=Nc1ccc(N=Nc2ccccc2)cc1 | 104%
40 | COc1ccc(-c2nnc(/N=C3/C(=O)Nc4ccc(Br)cc43)o2)cc1 | 90.7%
